According to PubChem BioAssay (NCATS):
Records with an inconclusive call do not appear. Entries that show only a call come without a potency. Calls of active or inactive are those of the source. Calls come from the whole dose curve; as a rule, active = well fitted inhibition curve with a large enough effect; inconclusive = small, poorly fitted or top-dose-only effect; inactive = flat fitted curve, though single readings scatter.

Legend:
[1] = biological target: Glutathione peroxidase 1 (Homo sapiens) (UniProt P07203); assay: Primary qHTS Assay for Inhibitors of Recombinant Selenoprotein Glutathione Peroxidase 1 (GPX1) (AID 1845191)
Glutathione peroxidase 1 (Homo sapiens), sequence (P07203 whole entry, looked up): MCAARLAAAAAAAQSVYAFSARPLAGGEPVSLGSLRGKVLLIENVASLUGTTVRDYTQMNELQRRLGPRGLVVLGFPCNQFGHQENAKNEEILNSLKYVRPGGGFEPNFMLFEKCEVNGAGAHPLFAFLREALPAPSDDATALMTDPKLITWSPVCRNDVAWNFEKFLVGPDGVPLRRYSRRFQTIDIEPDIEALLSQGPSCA
In short: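 GPX1 10 nM, GR 100 nM, GSH 1 mM, NADPH 0.5 mM, CHP 0.5 mM (final). 30-min cpd preincubation, RT. Ex340/Em450 read t=0, t=15 min.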

[2] = biological target: Phospholipid hydroperoxide glutathione peroxidase GPX4 (Homo sapiens) (UniProt P36969); assay: Primary qHTS Assay for Inhibitors of Recombinant Selenoprotein Glutathione Peroxidase 4 (GPX4) (AID 1845192)
Phospholipid hydroperoxide glutathione peroxidase GPX4 (Homo sapiens), sequence (P36969 whole entry, looked up): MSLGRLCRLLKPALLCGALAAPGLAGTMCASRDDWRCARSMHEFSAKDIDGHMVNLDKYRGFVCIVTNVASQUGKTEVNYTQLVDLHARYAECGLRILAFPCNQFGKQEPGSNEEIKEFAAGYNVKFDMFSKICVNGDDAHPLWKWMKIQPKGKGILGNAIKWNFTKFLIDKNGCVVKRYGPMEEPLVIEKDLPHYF
In short: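 qHTS, GR-coupled: GPX4 200 nM + cpd 30 min RT → GSH 1 mM, NADPH 0.5 mM, GR 100 nM → CHP 0.5 mM start; fluor 340/450 at t0 and t15 min; no-enzyme wells as control.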
Note: nearly all actives have a fitted effect of over 65% in size.

Row | Compound | Potency [1] | Potency [2]
1 | COc1ccccc1CNCCCCCCNCCCCCCCCNCCCCCCNCc1ccccc1OC | inactive | inactive
2 | O=C(CCSCc1ccco1)NNC(=O)N1Cc2ccccc2Oc2ccc(Cl)cc21 | inactive | inactive
3 | COC1=C(OC)C(=O)c2ccccc2C1=O | inactive | inactive
4 | Clc1ccc(N2CCN(Cc3c[nH]c4ncccc34)CC2)cc1 | inactive | inactive
5 | CCCC(CCC)C(=O)OC1CC2CCC(C1)[N+]2(C)C (stereo not given) | inactive | inactive
6 | COc1ccc(/C=C2\COc3ccc(C)cc3C2=O)cc1O | inactive | inactive
7 | NC[C@@H]1O[C@H](C23CC4CC(CC(C4)C2)C3)Cc2c1ccc(O)c2O | inactive | inactive
8 | O=C1NC(=O)c2c1c(-c1ccccc1)cc1[nH]c3ccc(O)cc3c21 | inactive | inactive
9 | Cc1c(C(=O)O)c(O)cc2c1C(=O)c1c(O)c([C@@H]3O[C@H](CO)[C@@H](O)[C@H](O)[C@H]3O)c(O)c(O)c1C2=O | inactive | inactive
10 | CCCCCCCCCCCCCCCCCC(=O)OC(CC(=O)O)C[N+](C)(C)C (stereo not given) | inactive | inactive
11 | Nc1nc(SCc2ccc([N+](=O)[O-])cc2)c2ncn([C@@H]3O[C@H](CO)[C@@H](O)[C@H]3O)c2n1 | inactive | inactive
12 | C=C[C@@H]1CN2CC[C@@H]1C[C@H]2[C@H](O)c1ccnc2ccc(OC)cc12 | inactive | inactive
13 | Nc1nc2ccc(Cl)cc2n2c(-c3ccccc3)nnc12 | inactive | inactive
14 | NCCSSCCN | inactive | inactive
15 | CC[C@H]1OC(=O)[C@H](C)C(O[C@H]2C[C@@](C)(OC)[C@@H](O)[C@H](C)O2)[C@H](C)[C@@H](OC2O[C@H](C)C[C@H](N(C)C)[C@H]2O)[C@](C)(O)C[C@@H](C)CN(C)[C@H](C)[C@@H](O)[C@]1(C)O (stereo not given in full) | inactive | inactive
